In PubChem BioAssay (Tox21) one finds outcome and fluorescence, % of fluorescein data, which are given here for 40 molecules.

Calls of active or inactive are those of the source. The call rests on the fitted dose curve; in most records, active means well fitted curve in the direction sought with a large enough effect in the repeat runs; inconclusive means weak or mixed curves; inactive means flat fitted curve, though single readings scatter.
On the % scale 0 is the no-effect control and ±100 the full control effect.

A short description of the experiment: qHTS assay to test for compound auto fluorescence at 535 nm (green) in HEK293 cells (AID 720680). The following applies: green autofluorescence 485/535 nm; series mostly up to 91.3 µM. An excerpt:
U.S. Tox21 Program National Center for Advancing Translational Sciences [NCATS] NIH Chemical Genomics Center [NCGC] U.S. Environmental Protection Agency [EPA] National Institutes of Environmental Health Sciences [NIEHS] National Toxicology Program [NTP] U.S. Food and Drug Administration [FDA] Tox21 Assay Overview: Compound auto fluorescence often interferes with screening of the compound library against various biological targets and signaling pathways. Some of these compounds may have fluorophoric properties. Such properties may interfere with the assay outputs resulting in false positives and/or negatives. To decrease such complications and ensure the compound activities are relevant in terms of biological response, the Tox21 10K compound library was screened for auto fluorescence. From the fluorophores used as reporter signals in our screening assays, the auto fluorescence equivalencies of compounds against three fluorophores have been evaluated: Triamterene, Fluorescein and Rose Bengal sodium for blue, green and red fluorescence, respectively. The fluorescence intensities were measured using Excitation/Emission wavelengths at 405/460nm, 485/535nm and 540/590nm for blue, green and red labels, respectively. This assay includes the green fluorescence data.
Tox21 Assay Protocol Summary: 2,000 HEK293 cells in 5 uL of culture medium containing 10% dialyzed FBS per well were dispensed into black wall/clear bottom 1536-well plates using a Multidrop Combi Dispenser (Thermo Scientific). The assay plates were incubated for 4-5 hr at 37C to allow cell attachment to the well bottom, followed by the transfer of 23 nL compound or DMSO vehicle by a pintool work station (Kalypsys, San Diego, CA). After the assay plates were incubated overnight at 37C and 5% CO2, fluorescence intensities in the assay plates were measured by an Envision (PerkinElmer, Shelton, CT) plate reader using three labels for measuring blue, green and red fluorescence at […] 460, 535 and 590nm respectively.
(qHTS replaces the single test concentration by a dilution series.)
`O=C1CCN(c2ccccc2)N1`: the call was inactive.
As for `CC(C)C[C@H](NC(=O)OCC1c2ccccc2-c2ccccc21)C(=O)O`, the call was inactive.
The same measure, in the same setting: under `C=C(C)C(=O)OCCOP(=O)(O)O` stands “inactive”; under `Cc1ccc([N+](=O)[O-])c(N)c1`, “inactive”.
For the molecule `CCN[C@H]1CN(CCCOC)S(=O)(=O)c2sc(S(N)(=O)=O)cc21`, the fluorescence, % of fluorescein was -0.0786% [at 18.6 µM] (inactive).
As for `CNCCC(Oc1ccccc1OC)c1ccccc1` (stereo not given), the result was inactive.
Still for that read-out and setting: to `CCCCCCOc1ccc(N)cc1` belongs “inactive”.
The same measure, in the same setting: to `C1CCOC1` belongs “inactive”.
Consider `CC(CNC1CCCCC1)OC(=O)c1ccccc1` (stereo not given), for which the fluorescence, % of fluorescein was 0.0598% [at 18.6 µM] (inactive).
Consider `C=CC(C)(O)CC/C=C(\C)CCC=C(C)C` (stereo not given), for which the result was inactive.
On the same count and under the same terms, under `CC(C)C(=O)OCC(C)(C)C(O)C(C)C` (stereo not given) stands “inactive”; under `CO[Si](C)(C)OC`, “inactive”.
Same read-out and setting: under `C[C@@H]1CN(c2c(F)c(F)c3c(=O)c(C(=O)O)cn(C4CC4)c3c2F)C[C@H](C)N1` stands “inactive”; under `O=C(Cl)c1cccc([N+](=O)[O-])c1`, “inactive”.
`CCOC(=O)COc1ccc2c(c1)CC(NCC(O)c1cccc(Cl)c1)CC2` (stereo not given): the molecule was called inactive.
Take `CN1CCN(C2=Nc3ccccc3Oc3ccc(Cl)cc32)CC1`: the fluorescence, % of fluorescein is 0.0654% [at 18.6 µM] (inactive).
With `NS(=O)(=O)c1cc(-c2nn[nH]n2)c(NCc2cccs2)cc1Cl`, the call was inactive.
Same read-out and setting: to `Cc1nnc(SCC2=C(C(=O)O)N3C(=O)[C@@H](NC(=O)Cn4cnnn4)[C@H]3SC2)s1` belongs “inactive”; to `C[C@@H]1CN(c2c(F)c(N)c3c(=O)c(C(=O)O)cn(C4CC4)c3c2F)C[C@H](C)N1`, “inactive”; to `CCCC1CCC(=O)O1` (stereo not given), “inactive”.
For the molecule `CC(C)Nc1nc(N)nc(Cl)n1`, the outcome was inactive.
On the same count and under the same terms, to `CC1(O)CSC(C)(O)CS1` (stereo not given) belongs “inactive”; to `Cc1ccc(C)c(N)c1`, “inactive”.
With `CCCCOc1cc(C(=O)NCCN(CC)CC)c2ccccc2n1`, the fluorescence, % of fluorescein was 0.0154% [at 18.6 µM] (inactive).
Regarding `Cc1cc(NS(=O)(=O)c2ccc(N)cc2)nc(C)n1`, the result was inactive.
The same measure, in the same setting: to `FC(F)(F)C(F)(F)C(F)(F)C(F)(F)C(F)(F)C(F)(F)C(F)(F)C(F)(F)Br` belongs “inactive”; to `Cc1cc2nc(N)sc2cc1C`, “inactive”; to `NNS(=O)(=O)c1ccc(Oc2ccc(S(=O)(=O)NN)cc2)cc1`, “inactive”.
Same read-out and setting: to `Cc1ccc(C=O)s1` belongs “inactive”; to `CCCCCOc1ccc(C2SC(=O)NC2=O)cc1OCC` (stereo not given), “inactive”; to `CC(C)CCCCCCc1ccc(OCCOCCO)cc1`, “inactive”.
Same read-out and setting: to `CC1=C2[C@H](/C=C(\C)C(=O)O)CC[C@@H](C)[C@H]2CC1` belongs “inactive”.
`CCOc1ccc(NS(=O)(=O)c2ccc(N)cc2)nn1`: the call was inactive.
Same read-out and setting: to `OCc1ccccc1O` belongs “inactive”; to `CC1(C)C(=O)N(Cl)C(=O)N1Br`, “inactive”; to `CCN(CC)CCOc1ccc(Cc2ccccc2)cc1`, “inactive”.
On to `CC(=O)Nc1ccc(C)c(Cl)c1`, for which the outcome was inactive.
The same measure, in the same setting: to `C=CC1CO1` (stereo not given) belongs “inactive”; to `OCC(CBr)(CBr)CBr`, “inactive”.
Same read-out and setting: under `O=C(CC(=O)C(F)(F)F)c1ccccc1` stands “inactive”.
